# Measurements from PubChem BioAssay (EPA / NIEHS).
# Calls of active or inactive are those of the source. The calls were made as follows: active = hit-call score of the fitted dose curve at least 0.9, where 1 is the maximum; inactive = score below 0.9.
# Columns and labels:
# [1] = read-out: Cyclin D1 (CCND1), CCND1 (gene 595); assay: LTEA_HepaRG_CCND1: Life Technologies and Expression Analysis (LTEA) Assay for Cyclin D1 (CCND1) using HepaRG (AID 2283451); details: mRNA level, 48 h; actives raise or lower the signal;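 as to AC50: TaqMan qRT-PCR transcript level normalised to ACTB GAPDH and POLR2A housekeeping genes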
# Summary of the method: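 Expression change is measured by qRT-PCR in HepaRG cells after 48 h treatment across eight concentrations topping at 100 uM, with duplicate wells and DMSO (0.5%) serving as baseline for bidirectional fitting.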
# [2] = read-out: catalase (CAT), CAT (gene 847); assay: LTEA_HepaRG_CAT: Life Technologies and Expression Analysis (LTEA) Assay for catalase (CAT) using HepaRG (AID 2283452); details: mRNA level, 48 h; actives raise or lower the signal;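 as to AC50: TaqMan qRT-PCR signal normalized to ACTB GAPDH and POLR2A housekeeping genes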
# Summary of the method: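 Differentiated HepaRG cells in serum-free induction medium were dosed 48 h in duplicate, eight half-log concentrations from 100 uM in 0.5% DMSO. Transcript measured by TaqMan qRT-PCR, normalised to ACTB/GAPDH/POLR2A, fitted bidirectionally against DMSO.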
# [3] = read-out: flavin-containing dimethylaniline monooxygenases 3 (FMO3), FMO3 (gene 2328); assay: LTEA_HepaRG_FMO3: Life Technologies and Expression Analysis (LTEA) Assay for flavin-containing dimethylaniline monooxygenases 3 (FMO3) using HepaRG (AID 2283453); details: mRNA level, 48 h; actives raise or lower the signal
# Summary of the method: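 Differentiated HepaRG cells in serum-free induction medium, exposed 48 h in duplicate to 8 half-log concentrations up to 100 uM in 0.5% DMSO. FMO3 mRNA by qRT-PCR, normalized to ACTB, GAPDH, POLR2A; bidirectional fit vs DMSO.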
# [4] = read-out: Cytochrome P450 (CYP1A1), CYP1A1 (gene 1543); assay: LTEA_HepaRG_CYP1A1: Life Technologies and Expression Analysis (LTEA) Assay for Cytochrome P450 (CYP1A1) using HepaRG (AID 2283454); details: mRNA level, 48 h; actives raise or lower the signal
# Summary of the method: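 Using HepaRG cultures with 0.5% DMSO as vehicle, eight-concentration exposures (max 100 uM) lasted 48 h. Transcript levels were measured by TaqMan qRT-PCR and normalized to ACTB, GAPDH and POLR2A.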
# [5] = read-out: CFLAR gene, CFLAR (gene 8837); assay: LTEA_HepaRG_CFLAR: Life Technologies and Expression Analysis (LTEA) Assay for CFLAR gene using HepaRG (AID 2283455); details: mRNA level, 48 h; actives raise or lower the signal
# Summary of the method: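 HepaRG cells were plated for 48 h, switched to serum-free induction medium, then exposed in duplicate for 48 h to 8 concentrations (top 100 uM, half-log steps, 0.5% DMSO). CFLAR mRNA was measured by qRT-PCR, normalized to ACTB, GAPDH and POLR2A.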
# [6] = read-out: Forkhead box O1 (FOXO1), FOXO1 (gene 2308); assay: LTEA_HepaRG_FOXO1: Life Technologies and Expression Analysis (LTEA) Assay for Forkhead box O1 (FOXO1) using HepaRG (AID 2283456); details: mRNA level, 48 h; actives raise or lower the signal
# Summary of the method: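 Differentiated human HepaRG cells in serum-free induction medium were exposed in duplicate for 48 h to eight half-log concentrations (top 100 uM, 0.5% DMSO). FOXO1 mRNA was measured by TaqMan qRT-PCR, normalised to ACTB, GAPDH and POLR2A, and fitted bidirectionally against DMSO.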
# [7] = CEETOX_H295R_TESTO: CeeTox H295R High-throughput Steroidogenesis Assay for Testosterone (TESTO) (AID 2283457); details: actives raise or lower the signal
# Summary of the method: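 Steroidogenesis in H295R cells following OECD 456 with minor changes; 48 h exposure. Medium testosterone by HPLC-MS/MS, DMSO as baseline, with MTT viability run in parallel.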
# [8] = read-out: growth arrest and DNA damage 45 (GADD45A), GADD45A (gene 1647); assay: LTEA_HepaRG_GADD45A: Life Technologies and Expression Analysis (LTEA) Assay for growth arrest and DNA damage 45 (GADD45A) using HepaRG (AID 2283458); details: mRNA level, 48 h; actives raise or lower the signal
# Summary of the method: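 Cells plated and cultured 48 h, switched to serum-free induction medium, then dosed for 48 h (100 uM top, half-log dilutions, 0.5% DMSO). RNA was isolated and transcript measured by Fluidigm qRT-PCR.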
# [9] = read-out: Forkhead box O3 (FOXO3), FOXO3 (gene 2309); assay: LTEA_HepaRG_FOXO3: Life Technologies and Expression Analysis (LTEA) Assay for Forkhead box O3 (FOXO3) using HepaRG (AID 2283459); details: mRNA level, 48 h; actives raise or lower the signal
# Summary of the method: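 Differentiated human HepaRG cells in serum-free induction medium were exposed in duplicate for 48 h to eight half-log concentrations up to 100 uM in 0.5% DMSO. FOXO3 mRNA was quantified by qRT-PCR, normalized to ACTB, GAPDH and POLR2A, with bidirectional fitting versus DMSO.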
# [10] = read-out: ABC Transporter (ABCB1), ABCB1 (gene 5243); assay: LTEA_HepaRG_ABCB1: Life Technologies and Expression Analysis (LTEA) Assay for ABC Transporter (ABCB1) using HepaRG (AID 2283460); details: mRNA level, 48 h; actives raise or lower the signal
# Summary of the method: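 Differentiated human HepaRG cells, plated 48 h then switched to serum-free induction medium, were exposed in duplicate to eight half-log concentrations up to 100 uM in 0.5% DMSO for 48 h. ABCB1 mRNA was measured by TaqMan qRT-PCR, normalized to ACTB/GAPDH/POLR2A.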
# [11] = read-out: growth arrest and DNA damage 45 (GADD45B), GADD45B (gene 4616); assay: LTEA_HepaRG_GADD45B: Life Technologies and Expression Analysis (LTEA) Assay for growth arrest and DNA damage 45 (GADD45B) using HepaRG (AID 2283461); details: mRNA level, 48 h; actives raise or lower the signal
# Summary of the method: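 Human HepaRG monolayers receive chemicals for 48 h at eight half-log concentrations, highest 100 uM, in 0.5% DMSO. Expression is measured by TaqMan qRT-PCR and normalized to ACTB, GAPDH and POLR2A.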
# [12] = read-out: ABC Transporter (ABCC3), ABCC3 (gene 8714); assay: LTEA_HepaRG_ABCC3: Life Technologies and Expression Analysis (LTEA) Assay for ABC Transporter (ABCC3) using HepaRG (AID 2283462); details: mRNA level, 48 h; actives raise or lower the signal
# Summary of the method: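 Transcriptional change of ABCC3 in HepaRG after 48 h treatment, determined by qRT-PCR normalized to endogenous controls. Concentrations spanned eight half-log steps to 100 uM in 0.5% DMSO.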
# [13] = read-out: ABC Transporter (ABCB11), ABCB11 (gene 8647); assay: LTEA_HepaRG_ABCB11: Life Technologies and Expression Analysis (LTEA) Assay for ABC Transporter (ABCB11) using HepaRG (AID 2283463); details: mRNA level, 48 h; actives raise or lower the signal
# Summary of the method: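 Differentiated human HepaRG cells were exposed for 48 h in serum-free induction medium to eight half-log concentrations up to 100 uM in 0.5% DMSO. ABCB11 mRNA was quantified by qRT-PCR, normalized to ACTB, GAPDH and POLR2A, and fitted bidirectionally versus DMSO.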
# [14] = read-out: ABC Transporter (ABCC2), ABCC2 (gene 1244); assay: LTEA_HepaRG_ABCC2: Life Technologies and Expression Analysis (LTEA) Assay for ABC Transporter (ABCC2) using HepaRG (AID 2283464); details: mRNA level, 48 h; actives raise or lower the signal
# Summary of the method: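 After plating and 48 h culture, HepaRG medium is replaced with serum-free induction medium and chemicals are added (8 concentrations, max 100 uM, 0.5% DMSO) for 48 h. Total RNA then undergoes qRT-PCR for ABCC2 with housekeeping normalization.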
# [15] = read-out: Broad substrate specificity ATP-binding cassette transporter ABCG2 (Homo sapiens) (UniProt Q9UNQ0); assay: LTEA_HepaRG_ABCG2: Life Technologies and Expression Analysis (LTEA) Assay for ABC Transporter (ABCG2) using HepaRG (AID 2283465); details: mRNA level, 48 h; actives raise or lower the signal
# Summary of the method: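 Differentiated HepaRG cells in serum-free induction medium were exposed for 48 h, in duplicate, to eight half-log concentrations up to 100 uM in 0.5% DMSO. ABCG2 mRNA was measured by TaqMan qRT-PCR, normalized to ACTB, GAPDH and POLR2A, and fitted bidirectionally versus DMSO.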
# [16] = read-out: ATP-citrate lyase (ACLY), ACLY (gene 47); assay: LTEA_HepaRG_ACLY: Life Technologies and Expression Analysis (LTEA) Assay for ATP-citrate lyase (ACLY) using HepaRG (AID 2283466); details: mRNA level, 48 h; actives raise or lower the signal
# Summary of the method: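 Differentiated human HepaRG cells in serum-free induction medium exposed 48 h, in duplicate, to eight half-log concentrations from 100 uM top in 0.5% DMSO; ACLY mRNA measured by qRT-PCR, normalized to ACTB, GAPDH, POLR2A, fitted bidirectionally versus DMSO.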
# [17] = read-out: Peroxisomal acyl-coenzyme A oxidase 1 (ACOX1) gene, ACOX1 (gene 51); assay: LTEA_HepaRG_ACOX1: Life Technologies and Expression Analysis (LTEA) Assay for Peroxisomal acyl-coenzyme A oxidase 1 (ACOX1) gene using HepaRG (AID 2283467); details: mRNA level, 48 h; actives raise or lower the signal
# Summary of the method: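 Differentiated human HepaRG cells were exposed in duplicate for 48 h in serum-free induction medium to eight half-log concentrations up to 100 uM in 0.5% DMSO. ACOX1 mRNA was then quantified by TaqMan qRT-PCR, normalized to ACTB, GAPDH and POLR2A.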
# [18] = read-out: Alkaline Phosphatase, Placental (ALPP) gene, ALPP (gene 250); assay: LTEA_HepaRG_ALPP: Life Technologies and Expression Analysis (LTEA) Assay for Alkaline Phosphatase, Placental (ALPP) gene using HepaRG (AID 2283468); details: mRNA level, 48 h; actives raise or lower the signal
# Summary of the method: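 Using human liver HepaRG cells, chemicals are tested in duplicate over 48 h at half-log concentrations topping at 100 uM; phenobarbital 1 mM serves as induction control. ALPP mRNA change by qRT-PCR, bidirectional fit against vehicle.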
# [19] = read-out: Bcl-2 (BAD) gene, BAD (gene 572); assay: LTEA_HepaRG_BAD: Life Technologies and Expression Analysis (LTEA) Assay for Bcl-2 (BAD) gene using HepaRG (AID 2283469); details: mRNA level, 48 h; actives raise or lower the signal
# Summary of the method: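 Differentiated human HepaRG cells in serum-free induction medium were exposed in duplicate for 48 h to eight concentrations (top 100 uM, half-log steps, 0.5% DMSO). BAD mRNA was quantified by qRT-PCR normalised to ACTB, GAPDH and POLR2A, with bidirectional fitting versus DMSO.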
# [20] = read-out: Bcl-2 (BAX) gene, BAX (gene 581); assay: LTEA_HepaRG_BAX: Life Technologies and Expression Analysis (LTEA) Assay for Bcl-2 (BAX) gene using HepaRG (AID 2283470); details: mRNA level, 48 h; actives raise or lower the signal
# Summary of the method: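 HepaRG (human liver), 48 h exposure, duplicate wells. 8-pt curve, half-log from 100 uM, 0.5% DMSO. BAX transcript by TaqMan qRT-PCR; ACTB/GAPDH/POLR2A normalization; gain or loss vs DMSO baseline.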
# Chain of Broad substrate specificity ATP-binding cassette transporter ABCG2 (Homo sapiens) (Q9UNQ0 whole entry, looked up): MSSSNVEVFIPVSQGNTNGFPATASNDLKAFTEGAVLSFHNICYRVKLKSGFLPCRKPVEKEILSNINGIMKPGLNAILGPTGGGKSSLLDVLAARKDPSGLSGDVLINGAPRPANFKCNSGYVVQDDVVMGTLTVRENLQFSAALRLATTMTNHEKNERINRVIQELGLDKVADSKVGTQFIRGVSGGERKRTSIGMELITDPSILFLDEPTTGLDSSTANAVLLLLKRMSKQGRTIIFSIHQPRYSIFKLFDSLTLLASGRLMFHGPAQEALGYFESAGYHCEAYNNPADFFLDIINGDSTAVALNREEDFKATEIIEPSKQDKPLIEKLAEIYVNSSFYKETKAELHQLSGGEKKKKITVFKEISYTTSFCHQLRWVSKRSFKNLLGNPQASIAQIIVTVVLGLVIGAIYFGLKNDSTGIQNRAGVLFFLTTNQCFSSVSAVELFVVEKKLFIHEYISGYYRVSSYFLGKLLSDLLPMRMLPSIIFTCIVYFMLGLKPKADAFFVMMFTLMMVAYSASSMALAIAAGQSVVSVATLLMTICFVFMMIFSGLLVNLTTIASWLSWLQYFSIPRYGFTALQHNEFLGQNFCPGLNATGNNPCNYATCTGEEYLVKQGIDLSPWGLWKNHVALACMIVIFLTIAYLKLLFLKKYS
smiles,measurement,setting,value
O=C1OC(c2ccc(O)cc2)(c2ccc(O)cc2)c2ccccc21,AC50,[1],78.7 µM (active)
same,AC50,[2],69.2 µM (active)
same,AC50,[3],93.8 µM (active)
same,AC50,[4],50 µM (active)
same,AC50,[5],76.4 µM (active)
same,AC50,[6],50 µM (active)
same,outcome,[7],inactive
same,outcome,[8],inactive
same,AC50,[9],50 µM (active)
same,outcome,[10],inactive
same,outcome,[11],inactive
same,outcome,[12],inactive
same,AC50,[13],69.8 µM (active)
same,outcome,[14],inactive
same,AC50,[15],79.2 µM (active)
same,outcome,[16],inactive
same,AC50,[17],50 µM (active)
same,outcome,[18],inactive
same,outcome,[19],inactive
CC(=O)S[C@H](C(=O)N[C@H]1Cc2ccccc2[C@H]2CCC[C@@H](C(=O)O)N2C1=O)C(C)C,outcome,[1],inactive
same,outcome,[2],inactive
same,outcome,[3],inactive
same,outcome,[4],inactive
same,outcome,[5],inactive
same,outcome,[6],inactive
same,outcome,[8],inactive
same,outcome,[9],inactive
same,outcome,[10],inactive
same,outcome,[11],inactive
same,outcome,[12],inactive
same,outcome,[13],inactive
same,outcome,[14],inactive
same,outcome,[15],inactive
same,outcome,[16],inactive
same,outcome,[17],inactive
same,outcome,[18],inactive
same,outcome,[19],inactive
CC(=O)O[C@]1(C(C)=O)CC[C@H]2[C@@H]3C=C(Cl)C4=CC(=O)[C@@H]5C[C@@H]5[C@]4(C)[C@H]3CC[C@@]21C,outcome,[1],inactive
same,AC50,[2],50 µM (active)
same,AC50,[3],36.1 µM (active)
same,outcome,[4],inactive
same,AC50,[5],50 µM (active)
same,AC50,[6],50 µM (active)
same,AC50,[8],50 µM (active)
same,outcome,[9],inactive
same,outcome,[10],inactive
same,outcome,[11],inactive
same,outcome,[12],inactive
same,outcome,[13],inactive
same,AC50,[14],50 µM (active)
same,outcome,[15],inactive
same,outcome,[16],inactive
same,AC50,[17],29.2 µM (active)
same,outcome,[18],inactive
same,outcome,[19],inactive
same,AC50,[20],50 µM (active)
